Experimental findings from PubChem BioAssay (NCATS) are described below.

Structures are written as SMILES. Results filed as inconclusive are left out. Calls of active or inactive are those of the source. Unless noted, the call rests on the fitted dose curve.

The nature of assay [1]: qHTS for Inhibitors of the Functional Ribonucleoprotein Complex (vRNP) of Lassa (LASV) Arenavirus: Viability assay - alamar blue signal for LASV Primary Screen (AID 1347083; calls by dose curve; tested in HEK293 reporter line; further: nearly all actives have a fitted effect of over 80% in size).
A short description of assay [2]: qHTS for Inhibitors of the Functional Ribonucleoprotein Complex (vRNP) of Lymphocytic Choriomeningitis Arenaviruses (LCMV): Viability assay - alamar blue signal for LCMV Primary Screen (AID 1347085; calls by dose curve; tested in HEK293 reporter line; further: nearly all actives have a fitted effect of over 80% in size). (qHTS replaces the single test concentration by a dilution series.)
In assay [3] the target is Nucleoprotein (Lymphocytic choriomeningitis virus (strain Armstrong)) (UniProt P09992). Briefly: qHTS for Inhibitors of the Functional Ribonucleoprotein Complex (vRNP) of Lymphocytic Choriomeningitis Arenaviruses (LCMV): LCMV Primary Screen - GLuc reporter signal (AID 1347086). Further: nearly all actives have a fitted effect of over 70% in size.
Sequence of Nucleoprotein (Lymphocytic choriomeningitis virus (strain Armstrong)) (P09992 whole entry, looked up): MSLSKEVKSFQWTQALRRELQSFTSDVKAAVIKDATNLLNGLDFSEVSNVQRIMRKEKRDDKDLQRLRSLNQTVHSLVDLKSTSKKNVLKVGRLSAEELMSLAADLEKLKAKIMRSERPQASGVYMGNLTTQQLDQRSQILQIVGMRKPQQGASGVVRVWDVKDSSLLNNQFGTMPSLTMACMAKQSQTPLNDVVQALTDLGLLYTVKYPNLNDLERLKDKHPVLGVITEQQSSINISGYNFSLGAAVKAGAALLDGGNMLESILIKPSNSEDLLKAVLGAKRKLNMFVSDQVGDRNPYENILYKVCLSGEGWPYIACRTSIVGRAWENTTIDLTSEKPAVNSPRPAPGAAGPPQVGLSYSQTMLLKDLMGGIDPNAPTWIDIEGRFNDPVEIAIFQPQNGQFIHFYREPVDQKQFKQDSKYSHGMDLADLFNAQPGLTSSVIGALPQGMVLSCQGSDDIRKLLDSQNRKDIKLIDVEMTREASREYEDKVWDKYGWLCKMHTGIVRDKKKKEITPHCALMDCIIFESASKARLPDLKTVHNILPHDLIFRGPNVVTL
Assay [4] in a line: qHTS of pediatric cancer cell lines to identify multiple opportunities for drug repurposing: Primary screen for DAOY cells (AID 1347090; active means well fitted cell-killing curve with a large enough effect; further: nearly all actives have a fitted effect of over 55% in size). An outline of the steps:
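Viability measured as metabolically active cells via CellTiter-Glo luminescence following 48 hours of compound exposure, 11-point dilutions in confirmatory testing. 500-1,000 cells/well plated 5 hours before dosing; controls were DMSO and 2.3 µM bortezomib.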

Assay [5] is described as follows: qHTS of pediatric cancer cell lines to identify multiple opportunities for drug repurposing: Primary screen for TC32 cells (AID 1347089; active means well fitted cell-killing curve with a large enough effect; further: nearly all actives have a fitted effect of over 60% in size). The procedure, abridged: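 TC32 cells, 500-1,000/well in growth medium, compound-treated 48 h at 37 °C; viability from CellTiter-Glo luminescence. Primary screen: MIPE 11-point (0.78 nM–46 µM final), NPC 8-point (0.59 nM–46 µM final); confirmatory at 11-point dilutions.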
Potency means the concentration at half of the fitted maximal effect.

Turning to `N=c1c2c(-c3ccccc3)c(-c3ccccc3)n(Cc3ccccc3)c2ncn1C1CCC(O)CC1` (stereo not drawn), the Potency in assay [1] was 1.09 µM (active); in assay [2], 0.544 µM (active); in assay [3] it was 1.72 µM (active). For the same compound, the Potency entry in assay [4] was “inactive”.
Consider `CC(C)(C)OC(=O)Nc1ccc(-c2cc(C(=O)NCCCCCCC(=O)NO)no2)cc1`, for which the Potency in assay [1] is 17.2 µM (active); in assay [2], 19.3 µM (active).
With `COc1cccc2nc(-c3cccs3)nc(NN3C(=O)C=C(C)C3=O)c12`, the Potency in assay [1] was 2.73 µM (active); in assay [2], 6.11 µM (active); in assay [3] it was 7.69 µM (active).
`CCNC(=O)C[C@@H]1N=C(c2ccc(Cl)cc2)c2cc(OC)ccc2-n2c(C)nnc21`: the Potency is 3.06 µM (active) in assay [1], 1.22 µM (active) in assay [2], 1.22 µM (active) in assay [3] and 5.9 µM (active) in assay [4].
Take `CN(C)Cc1ccc(-c2nc3cccc4c3n2CCNC4=O)cc1`: the Potency in assay [1] is 21.7 µM (active); in assay [2], 6.85 µM (active). Further, in assay [3], the Potency entry was “inactive”.
Regarding `Cc1nc(N)sc1-c1ccnc(Nc2ccc(N3CCOCC3)cc2)n1`, the Potency in assay [1] is 7.69 µM (active); in assay [2], 13.7 µM (active). Besides, in assay [3], the Potency result is “inactive”.
In the same order, the values of `COc1ccc2c3n(c(=NC(=O)c4cccnc4)nc2c1OC)CCN3` are 1.53 µM (active), 0.968 µM (active) and 0.769 µM (active).
In the same order, the values of `CC(C)[C@H](CO)Nc1nc(Nc2ccc(C(=O)O)c(Cl)c2)c2ncn(C(C)C)c2n1` are 0.217 µM (active), 3.85 µM (active) and “inactive”.
For `COc1cc2nccc(Oc3ccc(NC(=O)C4(C(=O)Nc5ccc(F)cc5)CC4)cc3)c2cc1OC`, the Potency in assay [1] is 27.3 µM (active). For the same compound, in assay [3], the Potency result was “inactive”.
With `Cc1[nH]c2ccccc2c1CCNCc1ccc(C=CC(=O)NO)cc1`, the Potency in assay [1] and in assay [2] was 0.863 µM (active) throughout.
As for `COC(=O)Nc1ccc(-c2nc(N3CCOCC3)c3cnn(C4CCN(C(=O)OC)CC4)c3n2)cc1`, the Potency entry in assay [1], in assay [2] and in assay [3] was “inactive” each time.
In the case of `Cc1cccc(Nc2nc(N[C@@H]3CCCC[C@H]3N)ncc2C(N)=O)c1`, the Potency in assay [1] is 4.85 µM (active). Also, the Potency entry in assay [2] and in assay [3] was “inactive” each time.
As for `COc1cc2ncn(-c3cc(OCc4ccccc4C(F)(F)F)c(C(N)=O)s3)c2cc1OC`, the Potency in assay [1], in assay [2] and in assay [3] was 1.72 µM (active) throughout.
Take `Cc1ccccc1-n1c(Cn2ncc3c(N)ncnc32)nc2cccc(C)c2c1=O`: the Potency in assay [1] is 0.485 µM (active); in assay [2] it was 0.137 µM (active); in assay [3] it was 0.193 µM (active); in assay [5] it was 7.39 µM (active); in assay [4], 0.0935 µM (active).
Consider `COc1cc2nc(N3CCCN(C)CC3)nc(NC3CCN(Cc4ccccc4)CC3)c2cc1OC`, for which the figures for the Potency in assay [1], in assay [2] and in assay [3] were 0.611 µM (active), 21.7 µM (active) and 12.2 µM (active), respectively.
Consider `CN(c1ncccc1CNc1nc(Nc2ccc3c(c2)CC(=O)N3)ncc1C(F)(F)F)S(C)(=O)=O`, for which the Potency is 24.3 µM (active) in assay [1] and 34.3 µM (active) in assay [2].
As for `CCc1cncnc1N1CCN(Cc2nc3ccc(C(F)(F)F)cc3[nH]2)CC1`, the Potency result in assay [1] and in assay [2] was “inactive” each time.
On to `CCN1CCN(CC(=O)Nc2ccc(-c3cccc4c(=O)cc(N5CCOCC5)oc34)c3sc4ccccc4c23)CC1`, for which the Potency is 0.544 µM (active) in assay [1], 1.22 µM (active) in assay [2] and 1.22 µM (active) in assay [3].
Turning to `CCCCN1CCC(CNC(=O)c2c3n(c4ccccc24)CCCO3)CC1`, the Potency is 17.2 µM (active) in assay [1], 7.69 µM (active) in assay [2] and 4.32 µM (active) in assay [3].
For the compound `COc1ccc(-c2c(-c3ccc(O)cc3O)n[nH]c2C)cc1`, the Potency entry in assay [1], in assay [2] and in assay [3] was “inactive” in each case.
With `CCOC(=O)Nc1ccc(NCc2ccc(F)cc2)cc1N`, the Potency is 5.44 µM (active) in assay [1], 1.37 µM (active) in assay [2] and 1.53 µM (active) in assay [3]. Besides, the Potency entry in assay [5] and in assay [4] was “inactive” throughout.
For the compound `CC[C@@H]1[C@@H](C)O[C@@](O)([C@@H](C)[C@H](O)[C@H](C)[C@H]2OC(=O)C=CC=C[C@@H](C)[C@@H]([C@@H](C)[C@@H](O)[C@H](C)[C@@]3(O)C[C@H](O[C@H]4C[C@H](O)[C@H](O)[C@H](C)O4)[C@H](CC)[C@@H](C)O3)OC(=O)C=CC=C[C@@H]2C)C[C@H]1O[C@H]1C[C@H](O)[C@H](O)[C@H](C)O1`, the Potency in assay [1] is 43.2 µM (active); in assay [2], 38.5 µM (active); in assay [3], 13.7 µM (active); in assay [5] it was 18.6 µM (active); in assay [4], 0.469 µM (active).
As to `CCOc1cc(N2CCC(O)CC2)ccc1Nc1ncc2c(n1)N(C)c1ccccc1C(=O)N2C`, the Potency in assay [1] is 7.69 µM (active); in assay [2], 6.85 µM (active); in assay [3], 3.43 µM (active).
As to `COc1nn(CSP(=S)(OC)OC)c(=O)s1`, the Potency entry in assay [1], in assay [2] and in assay [5] was “inactive” in each case.
In the case of `Cn1cc(-c2[nH]c3cc(NC(=O)[C@H](N)C4CCCCC4)cc4c3c2C=NNC4=O)cn1`, the Potency is 3.43 µM (active) in assay [1], 4.85 µM (active) in assay [2] and 2.73 µM (active) in assay [3].
For `COc1cc(=C2C=c3ccccc3=N2)[nH]c1=Cc1[nH]c(C)cc1C`, the Potency in assay [1] and in assay [2] was 21.7 µM (active) each time.
Take `COc1cccc2cc(-c3nc(C4CCC(C(=O)O)CC4)n4ncnc(N)c34)[nH]c12` (stereo not drawn): the Potency in assay [1] was 0.611 µM (active); in assay [2], 1.72 µM (active); in assay [3] it was 3.06 µM (active).
